# Screens from PubChem.
# This is a sample that favours compounds with a hit; in the whole collection about 3.2% have one here.
# Mcl1 Bid PPI: disrupts binding of human Mcl-1 to Bid peptide | inhibition, % at 21.7 µM | TR-FRET Mcl-1/Bid-Dy647 peptide binding, 1536-well | hit rate 0.97% among 220,000 | AID 1021;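 active = compounds that cut the binding signal by more than half at the single screening dose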;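 note: His-tagged Mcl-1 with europium anti-His antibody binding Bid BH3 peptide; 0% = Mcl-1 plus peptide wells and 100% = peptide-only wells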
# p47phox inh: inhibitors of human p47phox binding. AID 1274. inhibition, % at 24.7 µM. P14598. hit rate 0.53% among 220,000. p47phox/p22phox peptide binding, fluorescence polarization, 2 h;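 active = inhibition above about 30%, limit read from the data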;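 note: 0% = p47phox with labelled peptide and 100% = labelled peptide alone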
# Target sequence (P14598 whole entry, looked up): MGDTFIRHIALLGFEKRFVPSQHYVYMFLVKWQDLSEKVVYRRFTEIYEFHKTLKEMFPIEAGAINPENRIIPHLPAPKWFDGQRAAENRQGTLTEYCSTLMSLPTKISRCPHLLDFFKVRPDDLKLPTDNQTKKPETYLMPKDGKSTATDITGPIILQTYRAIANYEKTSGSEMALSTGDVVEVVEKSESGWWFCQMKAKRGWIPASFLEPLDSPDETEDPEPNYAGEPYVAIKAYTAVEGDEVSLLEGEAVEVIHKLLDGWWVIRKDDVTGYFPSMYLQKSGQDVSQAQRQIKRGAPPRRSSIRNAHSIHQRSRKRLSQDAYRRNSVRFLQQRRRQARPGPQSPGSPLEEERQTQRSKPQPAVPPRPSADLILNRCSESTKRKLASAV
# Mcl1-Noxa inh: Mcl-1/Noxa interaction inhibition; inhibition, % at 21.7 µM; Q07820; hit rate 1.5% among 220,000; TR-FRET Mcl-1/Noxa peptide binding, 2 h; AID 1022;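 active = compounds that cut the protein-peptide binding signal by more than 50% relative to plate controls in a single-dose test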;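 note: His-tagged Mcl-1 with rhodamine Noxa BH3 peptide and terbium anti-His antibody; 0% = Mcl-1 plus Noxa peptide wells and 100% = peptide-only wells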
# 14-3-3 Bad inh: disrupts binding of bovine 14-3-3 zeta to phospho-Bad peptide; TR-FRET 14-3-3zeta/Dy647-pBad peptide displacement, 1 h; hit rate 0.71% among 220,000; inhibition, % at 21.7 µM;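 active = inhibition above about 70%, limit read from the data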;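 note: 0% = full 14-3-3 plus peptide FRET controls and 100% = background without 14-3-3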
# Mcl-1 Bim block: human Bim-Mcl-1 interaction inhibition; Q07820; Bead-based flow cytometry, Bim peptide-Mcl-1 binding; inhibition, % at 10 µM; hit rate 0.1% among 190,000; AID 1009; in the data active = inhibition above about 40%;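 note: 0% = no compound tracer wells and 100% = peptide blocker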
# Starred values were filed as active, the others as inactive; · = not tested or not shown.
SMILES,Mcl1 Bid PPI,p47phox inh,Mcl1-Noxa inh,14-3-3 Bad inh,Mcl-1 Bim block
Cc1ccn2c(NCc3ccccc3)c(-c3cccs3)nc2c1,-29,-12,12,-18,-1
O=C(OCC(=O)c1ccc(Cl)cc1Cl)c1ccc2c(c1)C(=O)N(c1cccc3ncccc13)C2=O,5,0,27,0,-4
CCOC(=O)c1sc(NC(=O)Nc2ccc(Cl)cc2)cc1C,7,-53,100*,11,2
O=C(c1ccccc1Cl)N1CCC(n2cccc2)CC1,-42,-9,18,-9,·
Cc1ccc(/C=C2\SC(=S)N(c3cccnc3)C2=O)o1,-40,-1,48,9,·
CC(=O)c1cccc(NC(=O)N2C3CCC2CC(NC(=O)C2CC2)C3)c1 (centres undefined),-1,-6,-17,1,22
CN(c1ccccc1)c1ccc(/C=C(\CCC(=O)O)c2nc3ccccc3s2)cc1[N+](=O)[O-],-41,-3,100*,-5,-1
COCCCNC(=O)c1cccn2c(=O)c3cc4ccccc4cc3nc12,7,-6,20,-9,-5
O=C(Cn1c2c(c(-c3ccccc3Cl)cc1=O)CCC2)NCCCN1CCOCC1,-16,3,-3,-3,·
CCOC(=O)CCCc1sc(N)nc1-c1[nH]c(=O)[nH]c1C,7,-5,24,80*,0
N#C/C(=C\c1ccc(C(=O)O)cc1)c1nc2sc3c(c2c(=O)[nH]1)CCCC3,13,104*,74*,38,·
CCc1nnc(NS(=O)(=O)c2ccc(NC(=S)NC(=O)/C=C/c3ccc(C(C)C)cc3)cc2)s1,100*,-53,·,33,-4
C/C(=N\NC(=O)c1cccnc1)c1ccc(C)c([N+](=O)[O-])c1,-25,2,7,-6,5
CCc1nnc(NS(=O)(=O)c2ccc(NC(=S)NC(=O)/C=C/c3ccccc3)cc2)s1,-31,-62,58*,9,-19
CC(=O)N=Cc1c(C)c(C#N)c(=O)n(C)c1O,-49,-11,28,6,-1
Cc1ccc(-n2c3c(c(=O)[nH]c2=O)C(NS(=O)(=O)c2ccc(Cl)cc2)(C(F)(F)F)C(=O)N3)cc1 (centres undefined),-55,4,54*,-1,-5
CCOC(=O)CC(=O)Nc1ccn[nH]1,-1,1,55*,-6,·
COc1ccc(Nc2nc(-c3cc4cccc(OC)c4oc3=O)cs2)cc1,7,-2,47,17,0
COc1cccc(COc2ccccc2C2Nc3ccc(Br)cc3C(=O)N2NC(=O)c2ccncc2)c1 (centres undefined),-3,0,14,5,0
CN(C(=O)CSC1=NC2C(N=N1)c1cc(Br)ccc1N2C)C1CCCCC1 (centres undefined),23,22,-67,-3,1
O=C(/C=C/c1ccc(Cl)cc1)NC(=S)Nc1ccc(NC(=O)c2ccco2)cc1,56*,-32,46,25,-5
CCOC(=O)C1=C(O)C(=O)N(Cc2cccnc2)C1c1ccc(OC)cc1 (centres undefined),-14,-8,14,-8,4
CC(=O)c1ccc(OC(C)C)c(Cc2c(O)nc(N)[nH]c2=O)c1,-16,-16,10,-21,-2
C#CC1(NC(=O)NCCCC)CCCCC1,-41,57*,12,-5,0
Cc1ccc(C(=O)c2ccccc2C(=O)O)s1,-5,-2,11,-2,0
SMILES,Mcl1 Bid PPI,p47phox inh,Mcl1-Noxa inh,14-3-3 Bad inh,Mcl-1 Bim block
COCCN(CCOC)S(=O)(=O)c1ccc(C(=O)Nc2c(C)n(C)n(-c3ccccc3)c2=O)cc1,-18,-6,102*,-2,·
COc1ccc2nc(C)cc(SCC(=O)N/N=C/c3ccc(O)c(O)c3)c2c1,-32,-10,54*,-12,16
O=C(O)CC1Sc2ccccc2NC1=O (centres undefined),-22,-4,11,0,3
Cc1ccc(N=C2NC(=O)/C(=C/C=C/c3ccco3)S2)cc1,-47,-15,82*,12,3
CCN1CCCC1CNc1ncnc2c1[nH]c1ccc(Cl)cc12 (centres undefined),6,6,73*,-9,-2
COC(=O)N(NC(=O)C(O)(c1ccccc1)c1ccccc1)c1ccccc1,60*,-2,16,-2,-6
O=C(Cc1ccc([N+](=O)[O-])cc1)Nc1ccc(Cl)cc1,-3,77*,14,-2,-1
COc1cccc(/C=N/NC(=O)C(=O)N/N=C/c2cccc(OC)c2O)c1O,-71,-7,59*,38,3
O=C(COc1ccc(-c2nnco2)cc1)NC1CCCc2ccccc21 (centres undefined),60*,-4,10,-11,5
Nc1nnnn1CC(=O)N/N=C/c1ccccn1,-23,-5,-8,-13,·
